Measured values: PubChem BioAssay (Tox21)
Results filed as inconclusive are left out. Activity calls are given as the source filed them. Unless noted, calls come from the whole dose curve; as a rule, active = well fitted curve in the direction sought with a large enough effect in the repeat runs; inconclusive = weak or mixed curves; inactive = no such curve, though single readings can be large; an effect the other way counts as inactive or inconclusive.

Legend:
[1] = qHTS assay to identify small molecule agonists of H2AX (AID 1224845; active = well fitted activation curve with a large enough effect in the signal ratio in the repeat runs, not every such curve was filed as active; the % refers to the signal ratio)
Procedure, shortened: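 Wild-type CHO-K1 cells plated overnight, then exposed 3 hr at 37C to compounds at 15 concentrations (0.76% DMSO). Lysed, then HTRF anti-pH2AX(S139)-cryptate/anti-H2AX-d2 detection after 24 hr at room temperature; emissions 665 and 620 nm.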

[2] = qHTS assay to identify small molecule agonists of the hypoxia (HIF-1) signaling pathway (AID 1224846; active = well fitted activation curve with a large enough effect in the signal ratio in the repeat runs, not every such curve was filed as active; the % refers to the signal ratio)
Procedure, shortened: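 ME-180 HRE-bla reporter cells; compounds in DMSO, 17 h at 37C; read-out beta-lactamase via CCF4-AM FRET.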

[3] = qHTS assay to identify small molecule agonists of H2AX - cell viability counter screen (AID 1224847; calls by dose curve; note: nearly all actives have a fitted effect of over 30% in size; note: potency is the fitted concentration of half-maximal effect)
Procedure, shortened: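 After overnight plating of 1000 CHO-K1 cells per well, a 15-concentration compound series was applied for 3 hr at 37C. Luminescence from CellTiter-Glo, read following 30 min at room temperature, reflected cell viability.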

[4] = qHTS RealTime-Glo MT Cell Viability Assay in HepG2 cells - 24 hour (AID 1224867); note: nearly all actives have a fitted effect of over 50% in size
Procedure, shortened: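 Cell number in HepG2 cultures estimated from NanoLuc luminescence generated by metabolic reduction of a prosubstrate by living cells. The homogeneous, nonlytic format allowed repeated reads at 0, 8, 16, 24, 32 and 40 h of compound exposure.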

[5] = qHTS RealTime-Glo MT Cell Viability Assay in HEK293 cells - 32 hour (AID 1224868); note: top concentration of the series differs between compounds; nearly all actives have a fitted effect of over 50% in size
Procedure, shortened: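 Homogeneous bioluminescent viability format in HEK293 cells (600 cells/well). Following 5 h at 37 C/5% CO2, 23 nL compound was pintooled; the signal was measured repeatedly during 40 h incubation.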

[6] = A CellTox Green Cytotoxicity Assay to monitor cytotoxicity in HEK293 cells - 0 hour (AID 1224869); note: nearly all actives have a fitted effect of over 50% in size
Procedure, shortened: (§1)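 Real-time, in one plate: 600 HEK293 cells/well with dead-cell DNA dye, pinned compound after 5 h, 37 C incubation over 40 h; viable cells give no appreciable fluorescence.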

[7] = qHTS RealTime-Glo MT Cell Viability Assay in HepG2 cells - 40 hour (AID 1224870); note: nearly all actives have a fitted effect of over 50% in size
Procedure, shortened: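 HepG2 cells mixed with RealTime-Glo MT reagents (NanoLuc plus cell-permeant prosubstrate) were seeded at 600 cells/well, incubated 5 h at 37 C/5% CO2, then pinned with compounds in DMSO; nonlytic luminescence tracked viability during 40 h treatment.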

[8] = A CellTox Green Cytotoxicity Assay to monitor cytotoxicity in HEK293 cells - 40 hour (AID 1224871); note: nearly all actives have a fitted effect of over 45% in size; note: potency is the fitted concentration of half-maximal effect
Procedure, shortened: as §1

[9] = qHTS assay to identify small molecule antagonists of the estrogen related receptor (ERR) signaling pathway from Tox21 library (AID 1224848); note: nearly all actives have a fitted effect of over 50% in size
Procedure, shortened: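 Tox21 10K compounds in DMSO tested for ERR pathway antagonism in NTP's ERR cell line; 18 h, 37 C exposure; ONE-Glo luminescence.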

[10] = qHTS assay to identify small molecule agonists of the estrogen related receptor (ERR) signaling pathway from Tox21 library (AID 1224849; calls by dose curve; note: nearly all actives have a fitted effect of over 15% in size); conditions: ERR reporter cell line, ONE-Glo luciferase, 18 h
Procedure, shortened: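 Luciferase activity in ERR pathway reporter cells served as the agonist readout; exposure lasted 18 h at 37 C, with ONE-Glo detection after 30 min at room temperature.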
% is set by controls: 0 for no effect and ±100 for the full control effect.

COCCOc1cc2cc(C(=O)NC3CCN(C(C)C)CC3)n(CC(=O)Nc3ccc(Cl)cn3)c2cn1
inactive: Potency [1] | Potency [2] | Potency [3] | Potency [4] | Potency [5] | Potency [6] | Potency [7] | Potency [8]

CC(C(=O)O)c1ccc2c(c1)[nH]c1ccc(Cl)cc12 (configuration not stated)
inactive: Potency [1] | Potency [2] | Potency [3] | Potency [4] | Potency [5] | Potency [6] | Potency [7] | Potency [8]

CC(CO)Oc1ccccc1 (configuration not stated)
inactive: Potency [1] | Potency [2] | Potency [3] | Potency [4] | Potency [5] | Potency [6] | Potency [7] | Potency [8]

CCCNCCC
inactive: Potency [1] | Potency [2] | Potency [3] | Potency [4] | Potency [5] | Potency [6] | Potency [7] | Potency [8]

CCC(CC)C(C)CCOC(C)=O (configuration not stated)
inactive: Potency [1] | Potency [2] | Potency [3] | Potency [4] | Potency [5] | Potency [6] | Potency [7] | Potency [8]

CC[C@H](C)COC(=O)/C=C/c1ccc(N=Cc2ccc(OC)cc2)cc1
inactive: Potency [1] | Potency [2] | Potency [4] | Potency [6] | Potency [7]
active: Potency [3] 89.7 µM | Potency [8] 48.9 µM

O=C(O)Cc1ccccc1Nc1c(Cl)cccc1Cl
inactive: Potency [1] | Potency [2] | Potency [3] | Potency [4] | Potency [5] | Potency [6] | Potency [7] | Potency [8]

COc1ccc(-c2coc3cc(O)ccc3c2=O)cc1
inactive: Potency [1] | Potency [2] | Potency [3] | Potency [4] | Potency [7] | Potency [8]

NC(=O)c1cccc([N+](=O)[O-])c1
inactive: Potency [1] | Potency [2] | Potency [3] | Potency [4] | Potency [5] | Potency [6] | Potency [7] | Potency [8]

CCc1cccc(CC)c1NC(=O)CN(CC(=O)O)CC(=O)O
inactive: Potency [1] | Potency [2] | Potency [3] | Potency [4] | Potency [5] | Potency [6] | Potency [7] | Potency [8]

Cc1c(C)c([N+](=O)[O-])c(C(C)(C)C)c([N+](=O)[O-])c1C
inactive: Potency [1] | Potency [2] | Potency [9] | activity change, positive = activation ([10]; at 92.4 µM (top of the series)) -6.21% | Potency [4] | Potency [5] | Potency [6] | Potency [7] | Potency [8]

C=CCn1c(=O)n(CC=C)c(=O)n(CC=C)c1=O
inactive: Potency [1] | Potency [2] | Potency [3] | Potency [4] | Potency [5] | Potency [6] | Potency [7] | Potency [8]

CCCC[P+](C)(CCCC)CCCC
inactive: Potency [1] | Potency [2] | Potency [3] | Potency [4] | Potency [6] | Potency [7] | Potency [8]

S=C([S-])NCCNC(=S)[S-].S=C([S-])NCCNC(=S)[S-].[Mn+2].[Zn+2]
inactive: Potency [1] | Potency [2] | Potency [3] | Potency [4] | Potency [6] | Potency [7] | Potency [8]

NC(=S)NC(N)=S
inactive: Potency [1] | Potency [2] | Potency [3] | Potency [4] | Potency [5] | Potency [7] | Potency [8]

CCCC(=O)OCOC(=O)C1=C(C)NC(C)=C(C(=O)OC)C1c1cccc(Cl)c1Cl (configuration not stated)
inactive: Potency [1] | Potency [2] | Potency [3] | Potency [4] | Potency [5] | Potency [6] | Potency [7] | Potency [8]

Oc1cc(Cl)cc(Cl)c1Cl
inactive: Potency [1] | Potency [2] | Potency [4] | Potency [6] | Potency [7]
active: Potency [3] 51.7 µM

O=C(O)c1cc(-c2ccc(F)cc2F)ccc1O
inactive: Potency [1] | Potency [2] | Potency [9] | activity change, positive = activation ([10]; at 42.5 µM (top of the series)) -14.2% | Potency [4] | Potency [6] | Potency [7] | Potency [8]

CC(C)(C)NSc1nc2ccccc2s1
inactive: Potency [1] | Potency [2] | Potency [3] | Potency [4] | Potency [6] | Potency [7] | Potency [8]

OC1CCC(C2CCCCC2)CC1 (configuration not stated)
inactive: Potency [1] | Potency [2] | Potency [9] | activity change, positive = activation ([10]; at 92.4 µM (top of the series)) -1.53% | Potency [4] | Potency [5] | Potency [6] | Potency [7] | Potency [8]

c1ccsc1
inactive: Potency [1] | Potency [2] | Potency [3] | Potency [4] | Potency [6] | Potency [7] | Potency [8]

COC(=O)c1ccccc1OC
inactive: Potency [1] | Potency [2] | Potency [9] | activity change, positive = activation ([10]; at 92.4 µM (top of the series)) 0.916% | Potency [4] | Potency [5] | Potency [6] | Potency [7] | Potency [8]

CCCCCCCCCCOC(=O)c1ccccc1C(=O)OCCCCCCCC
inactive: Potency [1] | Potency [2] | Potency [3] | Potency [4] | Potency [5] | Potency [6] | Potency [7] | Potency [8]

C#Cc1ccc(-c2ccccc2F)cc1
inactive: Potency [1] | Potency [2] | Potency [3] | Potency [4] | Potency [6] | Potency [7] | Potency [8]

CCCCC(CC)COC(=O)CCCCC(=O)OCc1ccccc1 (configuration not stated)
inactive: Potency [1] | Potency [2] | Potency [3] | Potency [4] | Potency [5] | Potency [7] | Potency [8]

CN(C)CCN1CCN(c2cccc(Cl)c2)C1=O
inactive: Potency [1] | Potency [2] | Potency [3] | Potency [4] | Potency [6] | Potency [7] | Potency [8]

O=C(O)Cc1ccc2c(c1)C(=O)c1ccccc1CO2
inactive: Potency [1] | Potency [2] | Potency [3] | Potency [4] | Potency [5] | Potency [7] | Potency [8]

CC1(C)CC(O)CC(C)(C)N1
inactive: Potency [1] | Potency [2] | Potency [3] | Potency [4] | Potency [5] | Potency [7] | Potency [8]
